# Hit rate of the full screen: of about 140,000 compounds, about 80 (0.06%) were called active. The sample as a whole holds a higher share of actives than the screen did. Unmarked numbers belong to inactive results. Cut-off read from the data, not from the text of the source: active = displacement above about 50%; inactive = the rest.
# Biological target: Heat shock 70 kDa protein 1A (Homo sapiens) (UniProt P0DMV8)
# Experiment: Hsp70 inhibitors, probe displacement, primary screen, biochemical, fluorescence polarization (AID 583);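 note: plate controls were vehicle for no effect and reference ligand for full effect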
# Conditions: mP, at 20 µM, active compounds read high
# Chain of Heat shock 70 kDa protein 1A (Homo sapiens) (P0DMV8 whole entry, looked up): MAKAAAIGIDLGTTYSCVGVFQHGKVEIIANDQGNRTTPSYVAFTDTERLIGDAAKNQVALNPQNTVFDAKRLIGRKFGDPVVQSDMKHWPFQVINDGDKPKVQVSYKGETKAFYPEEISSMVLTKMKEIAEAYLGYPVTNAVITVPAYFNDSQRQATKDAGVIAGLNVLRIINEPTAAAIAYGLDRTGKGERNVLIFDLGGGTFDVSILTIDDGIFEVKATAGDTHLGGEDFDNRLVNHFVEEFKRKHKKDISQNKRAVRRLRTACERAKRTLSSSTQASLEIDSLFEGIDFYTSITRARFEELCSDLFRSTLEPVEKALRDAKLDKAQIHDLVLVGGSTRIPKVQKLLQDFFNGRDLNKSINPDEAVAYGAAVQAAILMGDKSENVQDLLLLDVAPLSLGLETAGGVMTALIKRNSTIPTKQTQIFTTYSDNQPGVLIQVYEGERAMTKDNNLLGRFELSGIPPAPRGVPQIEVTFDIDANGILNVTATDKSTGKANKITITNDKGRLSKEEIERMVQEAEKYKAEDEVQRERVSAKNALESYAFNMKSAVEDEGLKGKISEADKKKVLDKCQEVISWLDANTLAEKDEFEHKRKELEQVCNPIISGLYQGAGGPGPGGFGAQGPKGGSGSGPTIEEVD
row,SMILES,displacement
1,O=C(Cn1ncc2c1-c1ccccc1OC2)Nc1nc2ccccc2s1,0%
2,Cc1c(C(=O)N2CCc3ccccc3C2)sc2nc(-c3ccccc3)cn12,0.5%
3,COc1ccc(Cn2c3nc4ccccc4nc3c3c(=O)n(Cc4ccco4)c(C)nc32)cc1,2.5%
4,O=C(O)CCCCCCCCCCN1C(=O)/C(=C/c2cccc(Br)c2)SC1=S,56.6% (active)
5,N#Cc1cccc(-n2c(-c3ccccc3)nnc2-c2ccccc2)c1C#N,-2.8%
6,Cc1c(O)ccc2c1oc(=O)c1ccccc12,2.3%
7,Cc1ccc(-c2cc(C(=O)N/N=C/c3ccc([N+](=O)[O-])cc3)[nH]n2)cc1,1.8%
8,Cc1ccc(C)n1-c1ccccc1C(=O)O,92.7% (active)
9,Cc1ccc(N2C(=O)c3ccc(C(=O)O)cc3C2=O)c(C)c1,0.7%
10,Cc1ccc(C)c(S(=O)(=O)Nc2ccc3sc(C)nc3c2)c1,-3.2%
11,O=C1NC(=O)N(c2ccc(Cl)cc2)C(=O)/C1=C/c1ccc(I)o1,15.2%
12,O=C1CC(c2ccccc2)c2ccc(O)cc2O1 (centres undefined),2.6%
13,N#Cc1c(NC(=O)CCN2C(=O)c3ccccc3C2=O)sc2c1CCCC2,72.6% (active)
14,O=C(O)CCCCCN1C(=O)/C(=C2/C(=O)N(CC(=O)O)c3ccccc32)SC1=S,5.6%
15,CC(=O)OC(/C(O)=C(\C#N)c1nc2ccccc2[nH]1)c1ccccc1 (centres undefined),-1.2%
16,CCOC(=O)c1[nH]cnc1C(=O)Nc1ccccc1,0%
17,O=C(O)C1Nc2c(C(=O)N3CCCC3)cccc2C2C=CCC12 (centres undefined),11.2%
18,COc1cccc(C(=O)CSc2nnc(COc3cccc4cccnc34)o2)c1,3.7%
19,O=C(NN1CCOCC1)c1cc2ccccc2oc1=O,1.1%
20,COc1ccc2[nH]c(=O)c(CN(C(=O)c3ccco3)C3CCCCC3)cc2c1,-0.4%
21,CCOC(=O)c1c(C)[nH]c(C(=O)COC(=O)C(C)N2C(=O)C3CCCCC3C2=O)c1C (centres undefined),-1.9%
22,Cc1ccc(/C(N)=N/OC(=O)c2ccc(Br)cc2)cc1,1.1%
23,CCc1ccc(N2C(=O)/C(=C/c3ccc(I)o3)C(=O)NC2=S)cc1,84.7% (active)
24,Nc1ccc(S(=O)(=O)O)c2cccc(S(=O)(=O)O)c12,6.4%
